Measured values from PubChem BioAssay AID2685 (National Center for Advancing Translational Sciences (NCATS), 2010).
The campaign covered roughly 320,000 compounds. About 2,100 (0.66%) were called active. About 53% were inconclusive and are not listed. Calls follow the shape of the dose curve; as a rule, active = well fitted inhibition curve with a large enough effect in the signal ratio, with a control signal flat (not every such curve was filed as active); inconclusive = small, poorly fitted or top-dose-only effect, or effect the other way, or a change in a side signal; inactive = flat fitted curve, though single readings scatter; the % refers to the signal ratio. The full list was thinned out, with actives kept by preference.

Test: qHTS Assay for Lipid Storage Modulators in Drosophila S3 Cells;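 as to cell number change: cells counted by Cell Tracker Red CMTPX staining in the red channel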; as to lipid storage change, negative = inhibition: % is scaled to controls: 0 for no effect and ±100 for the full control effect
Settings: BODIPY lipid droplet fluorescence, 18-24 h, cells fed with added oleic acid; cell number change: measured here: cell count max response; series mostly up to 46.1 µM; lipid storage change, negative = inhibition: at the top concentration
Summary of the method: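 Drosophila S3 cells loaded with oleic acid (400 uM, as added) and compounds at several concentrations; lipid droplets imaged by 488-nm laser-scanning cytometry, 500–530 nm intensity and object ratio to cell channel. Percent activity normalized to 20 uM Triacsin C.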
Potency is read from the fitted curve at half-maximal effect.

| Compound | lipid storage change, negative = inhibition | cell number change [%] | outcome | Potency |
| --- | --- | --- | --- | --- |
| COc1cc(=O)[nH]c(SC(C)C(=O)Nc2nc3c(s2)CCCC3)n1 (centres undefined) |  | 7.98 | inactive |  |
| COc1ccc(-c2cc(CCCC(=O)NCCc3cc(OC)ccc3OC)no2)cc1 | -25.3% (inactive) | 4.57 |  |  |
| O=S(=O)(c1ccc(Cl)cc1)c1cnc2ccccc2n1 |  | -118 |  | 29.1 µM (active) |
| O=C(NCCO)c1cc2c([nH]c3ccccc32)c(-c2ccccc2)n1 | -0.328% (inactive) | -12.4 |  |  |
| CCOC(=O)c1ccccc1OC(=O)CS(=O)c1ccccc1[N+](=O)[O-] (centres undefined) |  | -21.3 | inactive |  |
| N#C/C(=C\c1ccccc1OCC(=O)O)c1nc2ccccc2[nH]1 | -13.5% (inactive) |  |  |  |
| CC(NC(=O)c1ccco1)c1nc(-c2ccccc2)no1 (centres undefined) |  | 24.3 |  | 25.9 µM (active) |
| CC(C)(C)c1cc(C(=O)NNc2ccc(OC(F)(F)F)cc2)n(Cc2ccccc2)n1 |  | 8.19 | inactive |  |
| N#Cc1ccsc1NC(=O)CN(Cc1ccccc1)Cc1ccccc1 | 10.3% (inactive) | -9.01 |  |  |
| COC(=O)c1ccccc1NC(=O)COC(=O)CO/N=C(\C)c1ccc2c(c1)OCO2 |  | -2.37 | inactive |  |
| O=C(CSc1nnc(COc2ccccc2)o1)N1CCN(c2ccccc2)CC1 | 2.5% (inactive) | 3.22 |  |  |
| Cc1c(C(=O)N/N=C/C(C)C)[nH]c2ccc([N+](=O)[O-])cc12 | 1.18% (inactive) | -4.9 |  |  |
| CC(C)=CCN1CCN(Cc2cnc(N3CCOCC3)s2)CC1CCO (centres undefined) |  | -26.5 |  | 13 µM (active) |
| Nn1c(SCC(=O)NC2CCCCC2)nnc1-c1ccc(Cl)cc1 | -4.17% (inactive) | 17.9 |  |  |
| Cc1nn(C)c(Cl)c1C(=O)NCC(=O)NCc1ccccc1 | -13.1% (inactive) | -13 |  |  |
| O=C(CNC(=O)C1CCCCC1)Nc1cc(Cl)cc(Cl)c1 | -17% (inactive) |  |  |  |

| Compound | lipid storage change, negative = inhibition | cell number change [%] | outcome | Potency |
| --- | --- | --- | --- | --- |
| COc1cc(/C=N/NS(=O)(=O)c2ccccc2)ccc1OS(=O)(=O)c1ccc(C)cc1 | 8.09% (inactive) | 20.6 |  |  |
| O=C(Nc1ccncc1)C1CCN(S(=O)(=O)c2cccc(C(F)(F)F)c2)CC1 | 9.54% (inactive) | -3.08 |  |  |
| CC1CC(C)CN(CCCNC(=O)c2ccc(N3CCCC3=O)cc2)C1 (centres undefined) |  | -12.7 | inactive |  |
| Cc1ccc(C(=O)NCC(c2ccco2)N2CCCCC2)s1 (centres undefined) | 0.161% (inactive) | 20.8 |  |  |
| Cc1c(OCC(=O)NCCCN2CCCC2=O)ccc2c3c(c(=O)oc12)CCCC3 |  | -7.37 |  | 8.2 µM (active) |
| CC(CN1CCCC(C(N)=O)C1)c1ccccc1 (centres undefined) | -19.6% (inactive) | -8.59 |  |  |
| COc1ccc(NC(=O)c2ccc3c(c2)n(C)c(=O)n3C)cc1 |  | -1.07 | inactive |  |
| COCCCNC(=O)CC(NS(=O)(=O)c1ccc(C)cc1)c1ccco1 (centres undefined) | -3.27% (inactive) | 0.789 |  |  |
| CCOc1ccccc1OCC(=O)Oc1ccc(C)c(C)c1 | 2.5% (inactive) | 18.7 |  |  |
| OC(COc1c(F)cc(Br)cc1F)CN1CCc2ccccc2C1 (centres undefined) | 12.2% (inactive) | -1.04 |  |  |
| COCCCNC(=O)CCC(=O)NNc1nc2ccccc2c2nc(-c3ccccc3)nn12 | 4.69% (inactive) | 5.05 |  |  |
| O=C1C=C(N2CCOCC2)c2ccccc2C1=O |  | -6.93 |  | 4.11 µM (active) |
| CCCOc1ccc(Br)cc1CSC(=N)N |  | -27.5 |  | 18.4 µM (active) |
| Cc1c(C)n(Cc2ccccc2)c2ncnc(NCCCO)c12 | -4.82% (inactive) | 13.8 |  |  |
| C[C@H](NC(=O)[C@H]1N2C(=O)c3ccccc3C2SC1(C)C)C(=O)N1CCC[C@H]1C(=O)O (some centres undefined) | 26.5% (inactive) |  |  |  |
